Source: PubChem BioAssay
For some assays here: Potency and affinity values are given separately. The source made the active and inactive calls.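 The calls were made as follows, unless noted: active = fitted half-maximal concentration within the tested dose range, moderate curve steepness, a statistically real signal drop, and little compound fluorescence or tag-binding interference; inactive = the rest.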

Experiments:
[1] = biological target: Cell division control protein 42 homolog (Homo sapiens) (UniProt P60953); experiment: activated mutant Cdc42 GTP-binding inhibitors, dose response, biochemical, multiplex bead flow cytometry, Bodipy-FL-GTP (AID 1333)
Cell division control protein 42 homolog (Homo sapiens), sequence (P60953 whole entry, looked up): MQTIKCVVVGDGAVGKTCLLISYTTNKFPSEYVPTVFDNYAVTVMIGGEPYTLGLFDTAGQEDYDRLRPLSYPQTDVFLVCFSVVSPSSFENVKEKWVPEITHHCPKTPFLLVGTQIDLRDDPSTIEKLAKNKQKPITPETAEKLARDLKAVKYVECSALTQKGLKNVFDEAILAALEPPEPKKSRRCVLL

[2] = biological target: Cell division control protein 42 homolog (Homo sapiens) (UniProt P60953); experiment: wildtype Cdc42 GTP-binding inhibitors, dose response, biochemical, multiplex bead flow cytometry, Bodipy-FL-GTP (AID 1334;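 active = fitted half-maximal concentration within the tested range, moderate curve steepness, significant signal drop, and little compound fluorescence or bead-linkage interference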); settings: bead-based flow cytometry, Bodipy-FL-GTP binding to GST-Cdc42; at 100 µM (top of the series) unless noted
[3] = biological target: GTPase HRas (Homo sapiens) (UniProt P01112); experiment: inhibitors of GTP binding to wildtype Ras, dose response, biochemical, multiplex bead flow cytometry (AID 1335;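 active = fitted half-maximal concentration within 10 nM to 100 µM, steepness 0.5 to 2, significant signal drop, low assay interference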); settings: bead-based flow cytometry, Bodipy-GTP binding to GST-Ras; at 100 µM (top of the series) unless noted
GTPase HRas (Homo sapiens), sequence (P01112 whole entry, looked up): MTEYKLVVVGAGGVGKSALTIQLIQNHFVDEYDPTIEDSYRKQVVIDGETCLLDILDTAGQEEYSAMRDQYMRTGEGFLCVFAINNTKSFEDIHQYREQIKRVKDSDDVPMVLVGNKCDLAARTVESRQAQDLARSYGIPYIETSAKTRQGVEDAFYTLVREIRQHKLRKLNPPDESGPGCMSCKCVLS

[4] = test system: Ras-related protein Rab-7a (dog), GTP binding; experiment: Rab7 GTP binding inhibitors, potency, dose response, biochemical, wildtype, multiplex bead flow cytometry (AID 1336; call rule not given here)
[5] = biological target: Ras-related C3 botulinum toxin substrate 1 (Homo sapiens) (UniProt P63000); experiment: wildtype Rac1 GTP binding inhibitors, dose response, biochemical, multiplex bead flow cytometry (AID 1340;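 active = dose curve with midpoint inside tested range, moderate steepness, plateau gap beyond fit error, low compound glow and bead-link interference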); settings: GST-Rac1 beads, Bodipy-FL-GTP binding; at 100 µM (top of the series) unless noted
[6] = biological target: GTPase HRas (Homo sapiens) (UniProt P01112); experiment: activated Ras mutant GTP binding inhibitors, dose response, biochemical, multiplex bead flow cytometry (AID 1341;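 active = dose-response curve with midpoint inside the tested range, moderate steepness, significant amplitude and little compound fluorescence or bead-attachment interference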;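 also: GST-tagged constitutively activated Ras mutant immobilized on beads and multiplexed with other GTPases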)
[7] = RPL19A-GFP modulators, yeast TOR pathway, confirmation, cell-based, S. cerevisiae, flow cytometry, cherry picks, mother/daughter gates (AID 2270;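 active = GFP response below 50% of the DMSO control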); settings: S. cerevisiae RPL19A-GFP strain, 3 h, at 10 µM, stronger effect = lower value, 100 = same GFP as DMSO wells
[8] = LAP4-GFP expression modulators in yeast, confirmation, cell-based, cherry picks, flow cytometry, mother/daughter gates (AID 2271;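 active = GFP response above 150% of the DMSO control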;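 also: ratio of sample to DMSO plate mean so 100% equals DMSO level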); settings: S. cerevisiae LAP4-GFP strain, 3 h, at 10 µM, stronger effect = higher value, 100 means same as DMSO control
[9] = modulators of MEP2-GFP levels in yeast, confirmation, S. cerevisiae, flow cytometry GFP, cherry picks (AID 2272;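 active = GFP response above 150% of the DMSO control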;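 also: ratio of well signal to plate DMSO mean so 100% equals DMSO level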); settings: S. cerevisiae MEP2-GFP strain, 3 h, at 10 µM, stronger effect = higher value
[10] = AGP1-GFP expression modulators, hit retest, confirmation, cell-based, flow cytometry, S. cerevisiae, cherry picks (AID 2273;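 active = GFP response above 150% of the DMSO level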;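 also: median GFP channel fluorescence over the whole cell population gate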); settings: S. cerevisiae AGP1-GFP strain, 3 h, at 10 µM
[11] = modulators of CIT2-GFP expression in yeast, confirmation, S. cerevisiae, GFP fusion, cherry picks, mother/daughter gates (AID 2274;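 active = GFP response above 150% of the DMSO level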); settings: S. cerevisiae CIT2-GFP strain, flow cytometry, 3 h, at 10 µM, stronger effect = higher value
[12] = measured here: daughter cell gate
[13] = measured here: mother cell gate
[14] = measured here: daughter cell gate response
[15] = measured here: mother cell gate response

SMILES	outcome [1]	fluorescence, percent of control (lower = inhibition) [2] [%]	GTP binding, percent of control [3] [%]	outcome [4]	GTP binding signal, raw median fluorescence (lower = inhibition) (MCF (arbitrary fluorescence units)) [5]	outcome [6]	GFP response vs DMSO [7]	GFP response vs DMSO [7, 12] [%]	GFP response vs DMSO [7, 13] [%]	GFP response relative to DMSO [8]	GFP response relative to DMSO [8, 14] [%]	GFP response relative to DMSO [8, 15] [%]	GFP response vs DMSO [9]	GFP response, % of DMSO [10]	GFP response, % of DMSO [11]	GFP response, % of DMSO [11, 12] [%]	GFP response, % of DMSO [11, 13] [%]
CN(/N=C/C=C/c1ccccc1)C1=NS(=O)(=O)c2ccccc21	inactive	40.3	51.8	inactive	124	inactive	–	–	–	–	–	–	–	–	–	–	–
COCCn1c(=S)[nH]c2cc(C(=O)N3CCc4ccccc4C3)ccc2c1=O	inactive	35.6	83.9	inactive	–	inactive	–	–	–	–	–	–	–	–	–	–	–
COCCN1C(=O)/C(=C/c2ccc(N3CCCC3)cc2C)SC1=S	inactive	77.8	104	inactive	224	inactive	99.6% (inactive)	99.1	100	117% (inactive)	117	116	143% (inactive)	101% (inactive)	112% (inactive)	112	112
COc1ccc(Cl)cc1NCc1sc(C(=O)O)cc1C	inactive	62.5	84.3	inactive	–	inactive	–	–	–	–	–	–	–	–	–	–	–
CC(C)(C)c1ccc(C(=O)CC(Sc2ccc(Cl)cc2)C(=O)O)cc1 (stereo not given)	inactive	30.3	79.2	inactive	285	inactive	100% (inactive)	97.1	100	120% (inactive)	112	125	101% (inactive)	98.4% (inactive)	79.7% (inactive)	79.4	77.8
